Laboratory results: PubChem BioAssay (NCI)
This is part of a sample that, as a whole, favours compounds with a hit. Of some 83,000 tested, about 20% had one in any assay.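 The test compound was applied at a single concentration to cells in 96-well plates for 48 hours, and percent growth was recorded.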 Unmarked numbers belong to inactive results. The source made the active and inactive calls. How the source made its calls: active means growth percent below 10; inactive means the rest.

The molecules below were run on MDA-MB-468 breast (assay: NCI-60 one-dose screen, 48 h (100 = growth as untreated, 0 = no growth, -100 = all killed)). Details: 10 µM unless noted.

SMILES | growth
N=C(N)c1ccc(OCCSCCOc2ccc(C(=N)N)cc2)cc1 | 40.1%
COc1ccc(N2C(=O)/C(=C/C(Cl)=C/c3ccc([N+](=O)[O-])cc3)SC2=S)cc1 | -11.8% (active)
Oc1cc(/C=C/c2nc(N3CCOCC3)c3cc(Cl)c(Cl)cc3n2)cc(O)c1O | 85%
CC12O[C@H](C[C@@H](O)[C@H]1O)n1c3ccccc3c3c4c(c5c6ccccc6n2c5c31)C(=O)N(CCCN)C4=O | 17.1%
CN(C)c1ncnc2c1ncn2C1CCCCO1 (stereo not given) | 111%
O=C1CCC23OC(C(O)c4ccccc4N12)C1C(Br)=NOC13 (stereo not given) | 115%
COc1ccc(/C=C2\c3cc(OC)c(OC)c(OC)c3CC[C@@H]2O)cc1F | 13.5%
Cc1c[nH]c(=O)n(Cc2nnc(CCC(=O)c3nc4ccccc4[nH]3)o2)c1=O | -1.54% (active)
O=C(CCl)Oc1ccc(-c2ccccc2)c(Br)c1 | 97.5%
COc1ccc(-c2ccc(O)c(C(=O)/C=C/c3cc(OC)c(OC)c(OC)c3)c2)cc1 | 85.2%
COc1ccc(-c2nnc(N3CCN(C(=O)CN4CCN(c5ccc(Cl)cc5)CC4)CC3)nc2-c2ccc(OC)cc2)cc1 | 74%
COc1ccc(/C=N/NC(=O)c2cnn(CC(O)Cc3ccccc3)c2N)cc1OC1CCCC1 (stereo not given) | 93.4%
Oc1cccc2ccc(-c3nnc(SCc4ccc(O)c5ncccc45)o3)nc12 | 0.74% (active)
Cc1cc(NS(=O)(=O)c2ccc(-c3cnc(C4CC4)o3)cc2)ccc1I | 3.98% (active)
CCCCCCCCCCCCCCNCc1ccccc1 | -29.3% (active)
C[N+]1(CCC[N+]2(C)C[C@@H]3[C@H](C2)[C@@H]2C=C[C@H]3C2)CCOCC1 (stereo not given in full) | 108%
CCOC(=O)c1c(NC(=O)c2cccc(C(F)(F)F)c2)sc2cc(O)ccc12 | 85.4%
c1ccc(Nc2nc(-c3ccccn3)cs2)nc1 | -14.6% (active)
C=CCNC(=S)NN | 56.5%
COC(=O)c1ccc(Cn2cnc3c(N)ncnc32)cc1 | 106%

SMILES | growth
O=S(=O)(c1ccccc1)N1CCCN(c2nc(-c3ccccc3)nc3nc(-c4ccccc4)oc23)CC1 | 116%
COC(=O)c1[nH]nc(OC)c1C1(C(C#N)c2nc3ccccc3s2)CCCc2ccccc21 (stereo not given) | 98.2%
Cc1cc(C)c([O-])c(CN(C)CCN(C)Cc2cc(C)cc(C)c2[O-])c1.O=C([O-])c1cccc(C(=O)[O-])n1.[Ti+4] | -8.96% (active)
COc1cc(/C=C2\CN(S(=O)(=O)c3ccc(C)cc3)C/C(=C\c3cc(CN4CCCC4)c(O)c(OC)c3)C2=O)cc(CN2CCCC2)c1O | -11.9% (active)
CCN(CCNc1ccc(C)c2sc3ccccc3c(=O)c12)CC(C)(C)O | 26%
O=C(Nc1ccc(Oc2cccc(Cl)c2)c(Cl)c1)c1cccnc1 | -9.21% (active)
CCCCCCCCCCCC(=O)[O][Sn]([CH2]CCC)([CH2]CCC)[CH2]CCC | -79.4% (active)
Clc1nccc2c(-c3csc(-c4c[nH]c5ccccc45)n3)c[nH]c12 | 29.2%
CC1=NN(c2cccc(Cl)c2)C(=O)/C1=C\C=C\c1ccccc1 | 9.96% (active)
C=C1C(=O)O[C@H]2[C@H]1CC/C(CNS(=O)(=O)c1ccc3ccccc3c1)=C\CC[C@@]1(C)O[C@@H]21 | -54% (active)
CN1CCN(Cc2cc(NC(=O)c3cccc(C#Cc4cccc5[nH]nc(N)c45)c3)cc(C(F)(F)F)c2)CC1 | 10.8%
O=C(/C=C/c1ccc(Cl)cc1)c1cccc(OCCCOc2cccc(C(=O)/C=C/c3ccc(Cl)cc3)c2)c1 | 92.9%
Cc1cc(=O)oc2cc(OC(=O)CN3CCN(C)CC3)ccc12 | 101%
c1ccc(-c2nc(N3CCNCC3)c3nc(-c4ccccc4)oc3n2)cc1 | -37.2% (active)
CNc1ncc2cc(-c3cc(NC(=O)NCCC(C)(C)C)c(F)cc3C)c(C)nc2n1 | 52.7%
CCCCCCCC[C@@H]1N[C@@H](C(=O)OC)Cc2c1[nH]c1ccccc21 | 94.3%
COc1cc(-c2cc(-c3ccc(Nc4nc(Nc5ccccc5)nc(Nc5ccc(Cl)cc5)n4)cc3)nc(N)n2)cc(OC)c1OC | 90.7%
CCC(c1cccc(O)c1)C(CC)c1cccc(O)c1 (stereo not given) | 24.1%
O=C(CNc1ncco1)Nc1ccc(S(=O)(=O)c2ccc(NC(=O)CNc3ncco3)cc2)cc1 | -61.7% (active)
Nc1nc(-c2cccc([N+](=O)[O-])c2)c(N=Nc2ccc(Br)cc2)s1 | -45.7% (active)
